In the library only some 0.24% were active in any assay of this set; here they are far more common.
mcGAS lum = blocks mouse cGAS activity; AID 1259399; recombinant cGAS, Kinase-Glo ATP depletion luminescence; Q8C6L5; inhibition, % at 12.5 µM; 160,000 tested, 0.15% active;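 further: 0% = negative control wells and 100% = reference inhibitor with no enzyme activity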
Target sequence (Q8C6L5 whole entry, looked up): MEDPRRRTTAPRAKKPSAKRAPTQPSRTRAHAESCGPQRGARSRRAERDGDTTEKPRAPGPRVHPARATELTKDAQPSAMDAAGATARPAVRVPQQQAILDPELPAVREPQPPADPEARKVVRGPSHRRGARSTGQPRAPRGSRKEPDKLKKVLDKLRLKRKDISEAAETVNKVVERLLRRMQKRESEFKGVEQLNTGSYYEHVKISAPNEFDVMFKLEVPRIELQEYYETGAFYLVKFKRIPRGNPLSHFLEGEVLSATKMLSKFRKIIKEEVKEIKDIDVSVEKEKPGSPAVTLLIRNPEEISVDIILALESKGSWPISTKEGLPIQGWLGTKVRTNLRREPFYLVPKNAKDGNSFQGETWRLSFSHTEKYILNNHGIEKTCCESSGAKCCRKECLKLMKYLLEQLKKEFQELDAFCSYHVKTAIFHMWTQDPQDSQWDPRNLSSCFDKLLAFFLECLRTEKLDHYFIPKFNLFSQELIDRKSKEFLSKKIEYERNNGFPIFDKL
NPYLR7 ag = mosquito NPYLR7 agonism; HEK293T NPYLR7/Galpha15, GCaMP6s calcium fluorescence; activation, % at 10 µM; 270,000 tested, 0.15% active; AID 1259423; in the data active means activation above about 40%;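 further: 0% = vehicle and 100% = reference agonist at the receptor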
hcGAS lum = blocks human cGAS activity; inhibition, % at 12.5 µM; recombinant h-cGAS, ATP depletion, Kinase-Glo luminescence; Q8N884; 290,000 tested, 0.081% active;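 further: 0% = vehicle reaction and 100% = reaction without DNA for no activity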
* hit, by the source's call; / = not tested or not shown; ! = not active in a repeat. Unless noted, no stated cut-off is given here; in the data, active means inhibition above about 40%; inactive means the rest.

SMILES	mcGAS lum	NPYLR7 ag	hcGAS lum
O=c1[nH]c(-c2ccc(C(F)(F)F)cc2)nc2c1CCCC2	/	-3.9	-3.9
CCOC(=O)N1CCC(=O)N(CC)C[C@H]2COc3ccccc3[C@H]21	-1.5	0.0	9.5
O=c1[nH]c(Nc2ccc(Br)cc2)nnc1Cc1ccc(Cl)cc1	/	1.0	-0.9
CCc1nnc(NC(C)(C)CCl)s1	-6.1	/	-11.9
CN(CC1COc2ccccc2O1)C(=O)CCl (centres undefined)	53.9*	-5.3	-7.2
COc1cccc(O)c1CN1CCN(C2CCCCC2)C(=O)C1	/	-1.7	-1.0
Cc1ccccc1CC1(CO)CCCN(C(=O)c2[nH]c3c(C)ccc(C)c3c2C)C1 (centres undefined)	-5.9	3.2	-5.0
CSc1ncccc1C(=O)Nc1nc2c(F)cc(F)cc2s1	/	9.6	-3.0
Cc1c(C(=O)N2CCCCC2C)sc2nc(-c3cccc([N+](=O)[O-])c3)cn12 (centres undefined)	-8.4	3.2	-4.1
O=C(Nc1ccc(-n2ccnc2)cc1)C1=CN2CCN(Cc3ccccc3)C(=O)N=C2O1	/	-3.1	-8.6
Cc1cccc(C(=O)NC(=NC2CCCc3ccccc32)OC(C)C)c1 (centres undefined)	-6.6	-4.6	-10.8
Cn1nc(-c2ccc(F)cc2)nc2c(=O)n(C)c(=O)nc1-2	67.3*	2.2	25.7
OC[C@H]1O[C@@H](n2cnc3c(NC4CCCC4)ncnc32)C(O)[C@H]1O (some centres undefined)	-2.9	20.4	-0.6
CN1CCN(c2cc(C(=O)Nc3cc(N4CCOC4=O)ccc3F)ccn2)CC1	-17.9	1.4	-5.3
N#C/C(=C\c1ccc(N2CCCCC2)s1)c1cccc(Cl)c1	/	28.2	-1.5
CCCN=Cc1c(-c2ccccc2)[nH]n(-c2nc3ccccc3s2)c1=O	-2.5	1.9	54.1*
CC1=NN(c2cccc(C(=O)O)c2)C(=O)/C1=C\c1ccc(-c2cc([N+](=O)[O-])ccc2O)o1	7.9	-16.9	4.6
COc1ccc(-c2cnn(CCC(N)=O)c2)c(C)c1	/	47.3*	-0.3
Cc1ccc(C(=O)N(Cc2ccco2)Cc2cc3c(cc2Cl)OCO3)cc1[N+](=O)[O-]	-2.0	-5.6	-7.5
O=[N+]([O-])c1ccc2nc(C(F)(F)F)[nH]c2c1	/	11.7	41.4*
O=C(CCl)N1CCN(c2ccc(O)cc2)CC1	10.7	-7.5	4.5
O=C1NC(=S)N(c2ccc3ccccc3c2)C(=O)/C1=C/c1ccc(-c2cccc(C(=O)O)c2)o1	81.0*	3.8	56.3*
S=c1oc(-c2sc3ccccc3c2Cl)nn1CN1CCOCC1	24.2	1.8	42.7*
N#CC1C(=N)Oc2cc(O)ccc2C1c1ccccc1I (centres undefined)	1.9	82.2*	4.0
CCCc1[nH]nc2c1C(C1CC=CCC1)C(C#N)C(=N)O2 (centres undefined)	-0.3	4.2	4.7
SMILES	mcGAS lum	NPYLR7 ag	hcGAS lum
c1ccc2oc(-c3csc(Cc4nnc5n4CCCCC5)n3)cc2c1	/	-6.6	-0.1
CCOC(=O)c1sc(N)c(C(N)=O)c1C	/	1.3	-9.2
CN(Cc1ccc(Cl)s1)c1ccc(S(N)(=O)=O)cn1	/	0.9	-3.1
CC(C)=CCN1N=C(c2ccccc2)C(O)O1 (centres undefined)	/	7.8	-1.2
COc1ccc(C)cc1NC(=O)Cn1cnc2cc(Cl)ccc2c1=O	/	-4.4	-4.3
COc1ccc([N+](=O)[O-])cc1NC(=O)CCl	44.5*	-3.4	-4.4
COc1cccc(N2C(=O)NC(=O)/C(=C/c3cn(C(C)=O)c4ccccc34)C2=O)c1	2.9	-2.3	2.9
CCN(CC)CCCC(C)NC(=O)c1cc(-c2ccc(OC)cc2)nc2cc(-c3ccc(Cl)cc3)nn12 (centres undefined)	-2.6	6.2	-2.5
C#CCOCC(O)CN(Cc1ccccc1C)C1CC1 (centres undefined)	-1.8	15.7	-4.2
O=C(Cc1cc(F)cc(F)c1)N1CCc2c(sc3[nH]c(=O)n(-c4ccccc4C(F)(F)F)c(=O)c23)C1	-5.6	6.1	-5.0
CCN1CCc2c(sc(NC(=O)c3ccccc3)c2-c2nc3ccccc3s2)C1	5.7	90.5*	16.5
COc1ccc2c(c1OC)C(=O)OC2CC(=O)c1ccc([N+](=O)[O-])cc1 (centres undefined)	57.5*	-5.5	-3.9
N#CC(C(=O)/C=C/c1nccs1)C(=O)Nc1cccc(Cl)c1Cl (centres undefined)	/	-0.6	45.8*
COc1ccc(S(=O)(=O)Oc2cccc(CN(C(=O)Nc3ccccc3OC)C3CC3)c2)cc1	41.5*	-4.1	-2.4
O=c1c(-c2ccccc2)coc2cc(O)cc(O)c12	/	-11.0	70.4*
Cc1ccc(N2CCN(C(=O)c3ccccc3N3CCC(NC(=O)c4ccc(F)cc4)CC3)CC2)cc1C	/	7.4	-7.3
COc1ccccc1C=C1SC(=S)N(Cc2ccco2)C1=O	/	11.4	-9.2
CCCCNC(=O)N1CC(C(=O)NCc2ccccc2F)CC(c2ccc(OC)c(OC)c2)C1 (centres undefined)	/	7.0	-16.3
Nc1nc2nc(Br)[nH]c2c(=O)[nH]1	12.2	-3.3	51.7*
COc1cccc(-n2ncc3c2C(CC(C)C)N(CC(=O)OC(C)(C)C)C3=O)c1 (centres undefined)	/	15.7	-4.6
O=C(CNCC1(c2ccccc2)CCOCC1)Nc1cnccn1	-13.2	19.6	-5.2
O=C(Nc1ccc(Cl)cn1)c1ccc(Cn2cc(Br)c([N+](=O)[O-])n2)cc1	/	0.6	2.8
CN(C)C(=O)CN(C)S(=O)(=O)N(C)Cc1ccccc1	/	-0.2	-8.5
Cc1nc(-c2ccsc2)sc1C(=O)NCc1ccccc1	-7.4	0.1	-5.0
O=c1oc(-c2ccccc2O)nc2ccccc12	/	2.7	55.1*
SMILES	mcGAS lum	NPYLR7 ag	hcGAS lum
O=c1cc(-c2ccccc2)[nH]n1-c1nc2ccccc2s1	30.4	-6.8	55.3*
COCCCn1c(C)cn2c3c(=O)n(Cc4ccc(Cl)cc4)c(=O)n(C)c3nc12	/	12.3	-8.7
CCOCCCN(CC(=O)N(Cc1ccccc1)Cc1ccc(C)s1)C(=O)c1ccc(Cl)c(Cl)c1	1.9	-1.3	-1.7
CN1CCc2c(sc(NC(=O)CN3C(=O)c4ccccc4C3=O)c2-c2nc3ccccc3s2)C1	-6.4	2.0	0.5
Cc1cc(C(=O)NC(c2ccccc2)c2ccccc2)n2nc(C(C)(C)C)cc2n1	59.1*	20.9	-2.8
COc1cc(CNC(=O)c2ccc(-c3ccc(Oc4ccccc4)cc3)s2)cc(OC)c1	-10.6	3.5	-11.5
CN1CCN(C(=O)/C=C/c2ccc(Cl)cc2Cl)CC1	-5.5	-3.4	-1.6
Cc1nc(CCN)cc(N(C)Cc2nc(-c3cccnc3)no2)n1	/	1.6	3.8
CCn1c(=O)c2c(nc(/C=C/c3ccc(OC)c(OC)c3)n2C)n(CC)c1=O	-10.1	84.5*	-7.0
N#CC1C(=N)Oc2cc(O)ccc2C1c1cccs1 (centres undefined)	-0.6	11.0	-4.4
O=c1[nH]c(CCl)nc2sc3c(c12)CCN(Cc1ccccc1)C3	/	45.3*	0.8
S=c1[nH]nc(-c2cc(-c3ccccc3)nc3ccccc23)n1-c1ccc(Cl)cc1	0.6	-1.8	-2.2

Compound activity: PubChem BioAssay, Fisher Drug Discovery Resource Center
